The values below come from ChEMBL document CHEMBL4513216, “Probing the Open Global Health Chemical Diversity Library for Multistage-Active Starting Points for Next-Generation Antimalarials” (ACS Infect Dis, 2020).

About 8,600 (12%) of roughly 69,000 compounds showed an effect of 50% or more. The sample holds strong results, similar compounds and a random draw of the others, so the mix is not that of the screen.

This assay concerns Plasmodium berghei. The assay can be described thus: Screen against P. berghei liver stage (PbLuc), transformed with Luciferase, at 10uM. To be noted: tested at 10 uM. It counts as functional, HepG2.
For the compound `COCC(=O)N1CCCC1c1cc(Nc2nnc(C)s2)nc(C)n1` (centres undefined), the INHIBITION is 18.2%.
Under `O=C(NCCC(=O)N1CCCc2ccccc21)c1cc(F)cc(F)c1` stands -19.9%; under `COc1cc(C)nc(N2CCN(C(=O)c3ccoc3C)CC2)n1`, 11.9%; under `CC(=O)Nc1nc(-c2ccc(C)c(C)c2)c[nH]1`, 7.22%.
Regarding `Cc1ccc(CN2CCN(C(=O)c3ccc(CO)cc3)C(C)C2=O)cc1` (centres undefined), the INHIBITION was found to be 60.3%.
Turning to `O=C(CC1=CSC2=NCCCN12)N1CCCCCC1c1ccco1` (centres undefined), the INHIBITION is on record as -4.01%.
With `CC(Sc1nncn1C)C(=O)NCCCOc1ccc(F)cc1` (centres undefined) the figure was 51.7%; with `O=C(c1ccncc1)N1CC[C@@H]2CN(C3CCOCC3)CCO[C@@H]2C1`, 23.1%.
With `CC(C)Cc1cc(C(=O)N2CCC(Cc3cnn(C)c3)C2)cc(O)n1` (centres undefined) the figure was 26.6%; with `COc1ccc(-n2nnc(C(N)=O)n2)cc1`, -8.07%.
On to `CN(C)C(=O)C1CCCN1c1ccnc2ccsc12` (centres undefined), for which the INHIBITION came to 1.75%.
Under `CC(c1ccncn1)N(C)S(=O)(=O)NCc1ccccc1` (centres undefined) stands 4.65%.
With `CCc1cnc(N2C[C@@H]3[C@@H](C(=O)N(C)C)CCS(=O)(=O)[C@@H]3C2)nc1` the figure was 36.7%.
For the compound `CC(c1ccccc1Cl)N(C(=O)CSCC(N)=O)C1CC1` (centres undefined), the INHIBITION is given as 30.4%.
Under `CC(=O)N1CCN(CCNC(=O)c2nc3ccccc3c(=O)[nH]2)CC1` stands -96.2%; under `O=C(CO)N1CCC(c2ccnc(Nc3cc(C(F)(F)F)ccn3)n2)C1` (centres undefined), 20.2%; under `COc1cccc2c1CCN(C(=O)NCc1nnc3ccccn13)C2`, -102%.
Under `Cc1noc(C)c1CN1C[C@@H]2COC[C@H](C(=O)N3CCCCO3)[C@@H]2C1` stands 50.6%; under `COCC1CC2(CCN(C(=O)c3ccc(C)nc3)CC2)CO1` (centres undefined), -26.1%; under `Cc1nc(CCNC(=O)NCc2cccc(N(C)C)n2)cs1`, -24.3%.
Under `Fc1ccc(CN2CCC(c3nccnc3-n3ccnc3)CC2)cc1` stands 37%; under `Cc1cc(C)cc(OCC(=O)NC2CCN(S(C)(=O)=O)CC2)c1`, 33%; under `Cc1ccc(C(=O)NCC(c2cnn(C)c2)N(C)C)c(O)c1` (centres undefined), 1.19%.
Take `CN(C)c1ccccc1C(=O)N1CCCC(c2ccc(C(=O)O)cc2)C1` (centres undefined): the INHIBITION stood at 18.6%.
Under `CCCC(=O)N(C)c1cc(C#N)c2ccccc2n1` stands -31.7%; under `Cc1ccccc1-c1cncc(C2CCN(C3CCOCC3)CC2)n1`, 64.1%; under `Cc1cc(N2CCN(CCO)CC2)nc(-c2ccncc2)n1`, 30%.
On to `CCN(CC)Cc1ccc(C(=O)NC2CCc3cc(Cl)ccc32)o1` (centres undefined), for which the INHIBITION was 50.5%.
Regarding `NCC1[C@H]2CN(CCc3ccccc3)C[C@@H]12` (some centres undefined), the INHIBITION came to 33.2%.
With `COC(=O)CCn1ccc(=O)c2cc(OC)ccc21` the figure was -80.3%; with `Cc1cc(NC(=O)CCNC(C)(C)c2nc(C)c(C)s2)no1`, 53.8%; with `COc1ccccc1CN(Cc1nc(Cc2ccccc2)no1)C1CC1`, 21.3%.
Under `COc1ccc(-c2cn3c(n2)CO[C@@H](CNCc2nccn2C)C3)cc1` stands 16.2%; under `O=C(c1ccccc1)N1Cc2nccn2CC(Cn2ncccc2=O)C1` (centres undefined), 11.5%; under `CCc1[nH]c2c(CNc3cc(C)nc(NC)n3)cc(C)cc2c1C`, 87.9%.
Under `COCc1cn(C2CCN(CCC(C)c3ccccc3)CC2)nn1` (centres undefined) stands 55.7%; under `CCOCC(O)CN1CCN(C(=O)c2cccc(OC)c2)CC1` (centres undefined), -33.7%.
As to `c1csc(CN2Cc3nccn3CC(Cn3cncn3)C2)n1` (centres undefined), the INHIBITION is 28.5%.
Regarding `COc1ncccc1CN1C[C@H]2CCN(c3ccc(C)nn3)C[C@H]2C1`, the INHIBITION is on record as 41.4%.
Turning to `CN1CCOC(C(=O)Nc2nc(-c3ccc4c(c3)CCC4)n[nH]2)C1` (centres undefined), the INHIBITION is 32.4%.
`O=C(c1ccoc1)N1CC[C@@H]2O[C@@H](COCC3CCOCC3)CC[C@@H]21`: the INHIBITION is 38.1%.
Under `COc1ccc2c(OCC(=O)NC(C)(C)C)ccnc2c1` stands 29.6%; under `CN(C)S(=O)(=O)N1CCN(C(=O)OC(C)(C)C)CC12CCCCC2`, 27.5%; under `NC(=O)c1cn(CC2CCC2)c(C2CC2)n1`, -21.8%.
Turning to `CC(C)Nc1ncc(-c2ccncc2)c([C@@H]2CCCO2)n1`, the INHIBITION was found to be 11.8%.
Take `O=C(NCC(CO)Cc1ccc(Cl)cc1)c1ccncc1F` (centres undefined): the INHIBITION is listed as -11.1%.
For `CC(c1c(F)cccc1F)N1CCN(Cc2nccn2C)CC1` (centres undefined), the INHIBITION amounted to 19.2%.
With `Cc1ccc(C(=O)N2CCC3(CC2)NC(=O)CC3c2ccccc2)cn1` (centres undefined) the figure was -16.2%.
On to `O=c1cc(CSc2nnc[nH]2)nc2sc3c(n12)CCCC3`, for which the INHIBITION was 16.5%.
With `O=C(Cn1ccc2ccc(Cl)cc21)/N=c1\[nH]nc(C2CCCO2)s1` (centres undefined) the figure was 39.7%; with `CC(=O)c1cc(CN2C[C@@H](NS(=O)(=O)N(C)C)[C@H](C(C)C)C2)cs1`, 52.2%; with `Cn1cnnc1SCC(=O)NC1CC(=O)N(CCc2ccccc2)C1` (centres undefined), -6.18%.
With `CN(C)C(=O)CN1C[C@H]2CC[C@@H](C1)N(C(=O)Cc1ccccc1Cl)C2`, the INHIBITION is 25.1%.
Under `c1ccc(-c2nnc(CNC3CCCN(c4cccnn4)C3)o2)cc1` (centres undefined) stands -43.25%; under `Cc1c(NC(=O)C(C)N(C)C)c(=O)n(-c2ccccc2)n1C` (centres undefined), -45.8%.
`O=C(c1cccnc1)N1Cc2ccccc2OCC1Cn1ccnc1` (centres undefined): the INHIBITION was 24.8%.
Under `CS(=O)(=O)NC1CCCN(C(=O)Nc2cccnc2N2CCCC2)C1` (centres undefined) stands 21.1%; under `CC(=O)N1CC(C)CN(C(=O)c2cscn2)c2ccccc21` (centres undefined), -5.26%; under `Cc1cc(CN2CCN(C(=O)NCCc3csc(C)n3)CC2)on1`, -43.5%.
Under `O=C(C1CCOCC1)N1CCOCC(Cc2ncccn2)C1` (centres undefined) stands 19.3%; under `CN1CCN(C(=O)c2ccc(=O)n(C)c2)Cc2ccccc21`, 40.3%.
Take `Cc1ncsc1C(=O)N1CCN(Cc2cscn2)CC1`: the INHIBITION was determined as 16%.
Under `CC1(C)O[C@@](C)([C@H]2CC3(CCN(c4cnccn4)CC3)CO2)CC[C@@H]1O` stands 30.55%; under `O=C(NCc1ccccc1)N1CCC(Oc2ncccc2Cl)CC1`, 22.2%; under `O=C(c1n[nH]cc1Cl)N1CCOC(Cc2cccc(C(F)(F)F)c2)C1` (centres undefined), 75.9%.
Under `Cc1cc(C)n(CC2CN(Cc3nc(C4CC4)no3)CCO2)n1` (centres undefined) stands -27.8%; under `O=C(NCC1(O)COCCN(Cc2ccc(O)cc2)C1)c1cnccn1` (centres undefined), -42.9%.
With `Cc1cccc(NC2CCN(C(=O)Nc3cc(F)cc(F)c3)CC2)n1`, the INHIBITION amounted to 90%.
As for `CN(CC(=O)NC1CCOCC1)C1CCCN(c2cccnn2)C1` (centres undefined), the INHIBITION is 26.5%.
For `Cc1nnc(-c2cccc(N3CCC(NC4CCSC4)CC3)c2)s1` (centres undefined), the INHIBITION is 18.9%.
Consider `CCOc1ccc(CN2CCCC(c3cc4ncccc4[nH]3)C2)cc1` (centres undefined), for which the INHIBITION was determined as 81.5%.
`Cc1nc(C)n(CC2CN(CC(=O)Nc3cccnc3)CCO2)n1` (centres undefined): the INHIBITION was -13.2%.
Regarding `CC(C)c1nn(C)c(N2CCOCC2)c1CNCc1nncn1C`, the INHIBITION was found to be -18.9%.
On to `COc1cccc(C2CCN2C(=O)c2cc(C(C)C)on2)c1` (centres undefined), for which the INHIBITION came to 55.5%.
For the compound `CC(O)CN1CCN(C(=O)CCOC(C)C)CC1` (centres undefined), the INHIBITION was found to be 8.05%.
Take `CCCC(=O)N(C)C(c1cccc(F)c1)c1ccccn1` (centres undefined): the INHIBITION turned out to be 13.6%.
As for `CC(=O)N1CCC(Cc2cnc(-c3c(C)nn(C)c3C)cn2)C1` (centres undefined), the INHIBITION is listed as 33.5%.
Under `CCCN(CCOC)c1nc(C)nc2sccc12` stands 53.9%; under `c1cnc(N2CCCC3(COCCN(c4nncs4)C3)C2)cn1` (centres undefined), 17.5%; under `CN(Cc1cc(C2CC2)[nH]n1)C(=O)c1ccccc1C1CCNC1` (centres undefined), 51.3%.
With `Cc1cnc(C(=O)N2CCN(Cc3csc(C)n3)CC2)cn1` the figure was -26.1%; with `Cc1cc(-c2cnn(CCNC(=O)CCn3cccn3)c2C2CC2)on1`, -1.85%.
With `Cc1nc(N2CCOCC2)nc2c1COCC21CCN(CC2CC2)C1` (centres undefined) the figure was 36.9%; with `CC(C)C[C@H]1CN(c2nc3c(cc2C(N)=O)CCC3)CC[C@@]1(C)O`, -22.5%.
For the compound `CN(C)S(=O)(=O)N1CCN(c2ccnc(N3CCCC3)n2)CC1`, the INHIBITION was 5.14%.
In the case of `OCCOCc1ncn2c1CN(Cc1cccs1)CCC2`, the INHIBITION worked out at 21.8%.
Under `CCOc1ncccc1NC(=O)c1cc(C)sc1C` stands -8.66%; under `CN(Cc1cncnc1)[C@H]1CN(C(=O)c2ccco2)[C@@H]2CCCO[C@@H]21`, -35.8%.
With `CCC=C(C)C(=O)NCCc1csc(N2CCCC2)n1` the figure was 41.4%.
With `CC(C)(C)OC(=O)NC1CCCN(Cc2cccs2)C1` (centres undefined) the figure was 16.5%; with `CN(C)C(=O)c1nc(-c2ccc(S(C)(=O)=O)cc2)c2ccccn12`, 17.6%; with `CN1C(=O)CCCC12CCCN(C(=O)c1ccc3c(c1)OCO3)C2` (centres undefined), -36.8%.
`Cc1cc(C)n(CC2CCCN2C(=O)c2ccc(NC3CC3)nc2)n1` (centres undefined): the INHIBITION is on record as -5.07%.
As to `CN1CCN(S(C)(=O)=O)c2ccc(F)cc21`, the INHIBITION is given as 21.8%.
With `Cc1cc(C)c(C(=O)N2CCOC(CCN(C)C)C2)o1` (centres undefined), the INHIBITION is -5.12%.
With `O=S(=O)(N1CCCC1)N1C[C@@H](c2cccc(F)c2)[C@@H]2NCCCCC[C@H]21` the figure was 43.6%; with `CCOCCn1nc(C2CCNCC2)n(Cc2ccccc2)c1=O`, 8.51%; with `Cc1cccc(OC2CCN(Cc3ncc[nH]3)CC2)c1`, 53.2%.
With `CC(O)(CNC(=O)c1c(F)cccc1Cl)C1CC1` (centres undefined), the INHIBITION is recorded as 9.79%.
Under `CCOCC1CN(C(=O)c2cnoc2C)Cc2cn(C)nc21` (centres undefined) stands 51.2%; under `CC1CN(C)c2ccccc2CN1C(=O)c1cscn1` (centres undefined), -4.15%; under `c1cncc(CC2CN(c3cccnc3)CCO2)c1` (centres undefined), -43%.
Consider `COCCC(=O)N1CCC(c2noc3nc(C)cc(C(F)(F)F)c23)CC1`, for which the INHIBITION came to 38.1%.
With `COc1cc(CNC(C)c2nnc3n2CCC3)cc(OC)c1` (centres undefined) the figure was 37.8%.
